# Compound activity from PubChem BioAssay.
# MLL AF4-AF9 inh = inhibitors of AF4 peptide binding to AF9, primary screen, biochemical, AlphaScreen, biotin-AF4 peptide, FLAG-AF9, single point; Protein AF-9 (Homo sapiens), P42568; inhibition, % at 10 µM; 350,000 tested, 0.47% active; AID 651704, 2012;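 active means every replicate reaching a set inhibition limit, whatever the replicate mean, cut at about 25% in these data; inconclusive means mean inhibition reaches that limit but some replicates miss it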;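 further: 0% = plate neutral control median and 100% = total signal loss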
# RAD52 anneal inh = RAD52 DNA annealing inhibitors, primary screen, biochemical, FRET, single point, set 2; AID 651710, 2012; inhibition, % at 18.7 µM; recombinant RAD52 DNA annealing, FRET fluorescence; DNA repair protein RAD52 homolog (Homo sapiens), P43351; 360,000 tested, 0.46% active;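 active means every replicate showing at least 50% inhibition; inconclusive means mean inhibition at least 50% but not in every replicate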
# FGF22 binding-1 = binders of human FGF22 protein, primary screen, FGF22 synaptogenesis inhibitor project, biophysical, thermal shift, single point. Fibroblast growth factor 22 (Homo sapiens), Q9HCT0. recombinant FGF22 thermal shift, SYPRO orange fluorescence; percent of sucrose octasulfate shift, DMSO zero. activity (Tm shift, normalised), % at 9.99 µM. 340,000 tested, 1.5% active;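 active means mean Tm shift, scaled 0 neutral to 100 positive control, at about 1.3% or above, every replicate too, limit read from the data; inconclusive means no clear call, values can overlap the other calls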
# DENV2 CPE = inhibitors of DENV2 cytopathic effect, primary screen, cell-based, plate reader, single concentration. CPE inhibition, % at 9.99 µM. DENV2-infected cells, cytopathic effect rescue. 350,000 tested, 1.7% active; in the data active means CPE inhibition above about 20%, passing the limit was not always enough; inconclusive means no clear call, values can overlap the other calls; tested in BHK-21 cells;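 further: 0% = median of neutral control wells and 100% = median of positive control wells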
# ERAP1 inh = human ERAP1 aminopeptidase inhibitors, primary screen, biochemical, single point, plate reader; Endoplasmic reticulum aminopeptidase 1 (Homo sapiens), Q9NZ08; recombinant ERAP1, Leu-AMC fluorescence, 60 min; inhibition, % at 10.7 µM; 340,000 tested, 0.15% active; AID 652197, 2013;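 active means mean replicate inhibition of at least 30%, or all replicates individually reaching that 30% level; inactive means mean below 30% and not every replicate reaching it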;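 further: 0% = neutral control wells and 100% = L-leucinethiol positive control wells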
# FGF22 binding-2 = binders of human FGF22 protein, dose response, FGF22 synaptogenesis inhibitor project, biophysical, thermal shift, cherry-pick retest. shares compounds with FGF22 binding-1. recombinant FGF22 thermal shift, SYPRO orange fluorescence. thermal shift activity, °C (ΔTm) at 38 µM. 1,000 tested, 2% active. AID 720646, 2013;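 active means fitted rise in melting shift crosses a set limit at or below the top valid dose tested; inconclusive means flat fit at mid-level activity, or a poor quality fit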
# SYPRO no-protein = compound-only thermal shift signal without protein, dose response, artefact control for FGF22 binder project, biochemical, cherry-picked samples, RT-PCR instrument | shares compounds with FGF22 binding-1 | compound-only SYPRO orange thermal shift counter-screen, no protein | AC50, µM (doses to about 38 µM) | 1,000 tested, 2% active | AID 743019, 2013;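 active means rising signal whose fitted curve reaches the 0.54 level within the top valid dose, showing a melting point, actives reach about 13 µM in these data; inactive means the rest, including activity in the opposite direction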; further: value is where the raw curve crosses a fixed level and not half-maximal
# * hit, by the source's call; i = inactive; ? = inconclusive; · = no result shown; [ ] = another dose, or the depositor's remark. In the library only some 4% were active in any assay of this set; here they are far more common.
SMILES,MLL AF4-AF9 inh,RAD52 anneal inh,FGF22 binding-1,DENV2 CPE,ERAP1 inh,FGF22 binding-2,SYPRO no-protein
CC1Sc2ccc(S(=O)(=O)NCCc3ccc(S(N)(=O)=O)cc3)cc2NC1=O (stereo not drawn),2,-10,0,-9,4,·,·
COc1ccc(-c2ccc([C@@H]3[C@@H](CO)N4CCCCN(C(=O)c5ccc6c(c5)OCO6)C[C@@H]34)cc2)cc1,-9,-47,-1,?,0,·,·
C[C@H](CO)N1C[C@H](C)[C@@H](CN(C)CC2CCCCC2)Oc2ccc(NS(C)(=O)=O)cc2CC1=O,2,4,0,-4,1,·,·
COc1ccc(/C=N/NC(=O)c2cc(-c3ccc4c(c3)OCO4)n[nH]2)cc1OC,-1,9,1.5*,-9,-1,0.19,i
C[C@H](CO)N1C[C@H](C)[C@@H](CN(C)CC2CC2)Oc2ccc(NS(=O)(=O)c3cccs3)cc2C1=O,-1,-1,5.2*,10,-1,0.096[42 µM],i
C[C@@H]1CN([C@@H](C)CO)C(=O)c2cc(NS(C)(=O)=O)ccc2O[C@@H]1CN(C)Cc1ccc2c(c1)OCO2,-11,18,1.9*,6,3,-0.12,i
CCCn1c(=O)c(C(=O)NNS(=O)(=O)c2ccc(NC(=O)OC)cc2)c(O)c2ccccc21,1,1,0,-4,0,·,·
CCc1ccc(NC(=O)COc2coc(CN3CCN(c4ccccc4)CC3)cc2=O)cc1,-2,3,2.6*,?,-1,0.13,i
C[C@H](CO)N1C[C@H](C)[C@H](CN(C)C)Oc2ccc(NC(=O)NC3CCCCC3)cc2CC1=O,0,-10,2.0*,4,-2,0.097[42 µM],i
Cc1cc(C(=O)CSc2nncs2)c(C)n1Cc1ccco1,5,-1,0,·,-1,·,·
COc1ccc(NC(=O)N(C)C[C@@H]2Oc3ccc(NC(=O)Cc4ccccc4)cc3C(=O)N([C@H](C)CO)C[C@H]2C)cc1,-6,14,1.5*,-4,-1,0.097[42 µM],i
C[C@@H]1CN([C@H](C)CO)C(=O)c2cc(NC(=O)Cc3cn(C)c4ccccc34)ccc2O[C@@H]1CN(C)S(=O)(=O)c1ccccc1,1,-32,25*,-2,-1,0.16,i
CCC(=O)N(C)C[C@H]1Oc2ncc(C3=CCCC3)cc2C(=O)N([C@@H](C)CO)C[C@H]1C,-4,1,0,8,-2,·,·
O=C(C[C@H]1CC[C@@H]2[C@H](COC[C@H](O)CN2Cc2cc(F)ccc2F)O1)NCc1ccc(F)cc1,2,5,2.6*,3,0,0.16[42 µM],i
O=[N+]([O-])c1ccc2oc(/C=C/c3ccc(O)cc3)nc2c1,0,-17,1.8*,1,-2,0.074,i
Cc1ccc(S(=O)(=O)N[C@H]2C=C[C@H](CC(=O)N3CCc4ccccc4C3)O[C@H]2CO)cc1,-2,10,1.3*,-9,-3,0.048[42 µM],i
N#C[C@@H]1[C@@H](c2ccc(C3=CCCCC3)cc2)[C@H](CO)N1S(=O)(=O)c1ccccc1,5,-73,1.3*,-5,-1,-0.2,i
CCOc1ccc(C(=O)CCC(=O)Nc2ccc(C)cn2)cc1,-15,-135,14*,2,1,0.22,i
CN(C(=O)Cn1nnc2ccccc2c1=O)C1CCCCC1,-2,-15,1.8*,6,-2,0.092,i
O=C(C[C@@H]1CC[C@H]2[C@@H](COC[C@@H](O)CN2C(=O)c2ccc(F)cc2)O1)NCc1cccc(F)c1,-2,-15,1.5*,-6,0,0.035,i
Oc1cc(O)cc(C=Cc2ccc(O)c(O)c2)c1,10,5,2.0*,-1,31*,0.073,i
